Measurements as given in PubChem BioAssay AID606 (Columbia University Molecular Screening Center, 2007).
The campaign covered roughly 52,000 compounds. Fewer than 10 were called active. Not all results are given here. Values without a mark were called inactive.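 How the source made its calls: active means IC50 under 40 µM in the dose-response test; inactive means IC50 of 40 µM or more, or never dose-tested.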

The compounds below were run against Tyrosine-protein phosphatase non-receptor type 22 (Homo sapiens) (UniProt Q9Y2R2) (assay: LYP phosphatase inhibitors, primary screen, biochemical, DiFMUP fluorescence, recombinant catalytic domain, 10 µM (AID 606)). Conditions: at 10 µM, hits give high values.
Sequence of Tyrosine-protein phosphatase non-receptor type 22 (Homo sapiens) (Q9Y2R2 whole entry, looked up, the tested form may be a part): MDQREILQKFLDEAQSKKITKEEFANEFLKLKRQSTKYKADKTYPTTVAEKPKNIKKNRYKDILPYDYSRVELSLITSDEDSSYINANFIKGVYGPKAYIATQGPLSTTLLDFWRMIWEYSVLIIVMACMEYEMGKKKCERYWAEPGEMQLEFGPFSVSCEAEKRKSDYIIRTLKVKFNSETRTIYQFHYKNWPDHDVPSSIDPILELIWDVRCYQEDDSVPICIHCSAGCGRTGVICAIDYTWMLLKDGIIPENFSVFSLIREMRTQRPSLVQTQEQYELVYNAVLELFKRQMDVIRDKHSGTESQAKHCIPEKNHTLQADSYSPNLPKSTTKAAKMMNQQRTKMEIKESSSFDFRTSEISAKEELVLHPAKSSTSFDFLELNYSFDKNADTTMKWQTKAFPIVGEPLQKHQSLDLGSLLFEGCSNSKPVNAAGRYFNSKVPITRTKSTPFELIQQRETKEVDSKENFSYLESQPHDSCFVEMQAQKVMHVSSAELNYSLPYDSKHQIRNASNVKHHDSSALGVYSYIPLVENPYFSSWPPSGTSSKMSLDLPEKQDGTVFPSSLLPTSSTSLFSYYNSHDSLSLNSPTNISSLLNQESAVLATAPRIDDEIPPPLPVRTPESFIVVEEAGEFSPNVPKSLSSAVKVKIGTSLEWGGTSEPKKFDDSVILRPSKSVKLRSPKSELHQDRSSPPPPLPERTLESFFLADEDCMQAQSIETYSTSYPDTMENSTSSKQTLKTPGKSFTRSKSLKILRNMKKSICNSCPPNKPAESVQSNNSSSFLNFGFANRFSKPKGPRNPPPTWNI

SMILES	inhibition
CC1CCCCN1CCNC(=O)Cn1nc(-c2ccccc2)ccc1=O (stereo unspecified)	-5.86%
CCOC(=O)N1CCC(NC(=O)CCC(=O)N2CC(C)Oc3ccccc32)CC1 (stereo unspecified)	4.49%
COCCn1cc(C(=O)N2CCCC(C)C2)c2c3ccccc3n(C)c2c1=O (stereo unspecified)	8.11%
CCn1c(SCC(=O)Nc2ccc(C(C)=O)cc2)nc2ccccc21	9.9%
CC(C)C(NC(=O)C1CCCCC1)C(=O)Nc1ccc2c(c1)OCCO2 (stereo unspecified)	5.06%
Cc1cc(C)nc(N2CCN(c3ncnc4c3cnn4Cc3ccc(Cl)cc3Cl)CC2)n1	0.3%
Cc1c(C(=O)N2CCOCC2)oc2ccc(S(=O)(=O)N3CCCCCC3)cc12	1.73%
C=CCn1c(C)nc2c(c1=O)c1nc3ccccc3nc1n2-c1ccc(C)cc1	20.7%
Cc1ccc(C2CC(c3ccccc3C)n3nc(N)nc3N2)cc1 (stereo unspecified)	1.78%
O=C(c1ccccc1)c1coc2ccc(O)c(CN3CCOCC3)c12	4.43%
CCn1c(SCCC#N)nnc1-c1ccncc1	5.61%
COC(=O)C1C(=O)C2=C(CC1C)NC(C)=C(C(=O)OC(C)C)C2c1ccc(OC)c(O)c1 (stereo unspecified)	8.85%
CCOn1c(=O)c(-c2cc3ccccc3o2)[n+]([O-])c2ccccc21	7.2%
N#C/C(=C\c1ccc[nH]1)S(=O)(=O)c1ccccc1	1.07%
Cc1cccc(-c2noc(C3CCCCC3)n2)c1	15.8%
CCOc1ccc(C(=O)NCCCN(CC)CC)cc1	16.6%
CCC1CCCCN1C(=O)Cn1c(=O)oc2ccccc21 (stereo unspecified)	-4.33%
Cc1ccc(NC(=O)N(Cc2cc3cc(C)cc(C)c3[nH]c2=O)CC2COCCO2)cc1 (stereo unspecified)	1.86%
CC(C)CN1C(=O)NC(NC(=O)c2cccs2)(C(F)(F)F)C1=O (stereo unspecified)	-4.34%
CCOc1ccccc1N(C(=O)Cn1nnnc1-c1ccc(C)o1)C(CC)C(=O)NC(C)(C)C (stereo unspecified)	7.35%
O=C(NCc1ccccc1)N(Cc1nc2ccccc2c(=O)[nH]1)C1CCCC1	12.2%

SMILES	inhibition
Fc1ccccc1N1CCN(c2nc3ccccc3n3nnnc23)CC1	0.81%
CN(C(=O)COC(=O)c1nc(-c2ccccc2)n(-c2ccccc2)n1)C1CCS(=O)(=O)C1 (stereo unspecified)	23.8%
C=CCc1cccc(CNc2nc3ccccc3n2CC)c1O	8.31%
O=C(O)CCc1ccc(-c2ccccc2)n1NC(=O)c1ccco1	13.5%
CC1CN(C(=O)c2cc3c(=O)n4ccccc4nc3s2)CC(C)O1 (stereo unspecified)	14.8%
CC(C)CC(=O)NC1(C(F)(F)F)C(=O)Nc2c1c(=O)n(C)c(=O)n2C (stereo unspecified)	1.85%
COc1ccc(C)cc1NC(=O)CN1CCN(c2ccccc2F)CC1	9.06%
Cc1nn2c3c(cnc2c1-c1ccccc1)C(=O)CC(c1ccco1)C3 (stereo unspecified)	3.63%
COc1nc(C)nc2c1sc(=S)n2C	-1.82%
Cn1c(=O)c2c(nc(N3CCOCC3)n2Cc2c(F)cccc2Cl)n(C)c1=O	4.34%
COC(=O)COC(=O)c1ccc(-n2nnnc2SC)cc1	10.7%
O=C(CCn1c(=O)oc2ccccc21)N1CCN(C(c2ccccc2)c2ccccc2)CC1	5.67%
O=C(Oc1ccc(OC(=O)c2ccncc2)cc1)c1ccncc1	8.57%
COCC(C)n1c(C)cc(C(=O)COC(=O)c2ccc3ncsc3c2)c1C (stereo unspecified)	-12.6%
CCCn1cnc2cc(NCc3ccccn3)ccc21	6.61%
NC(=O)c1ccccc1NC(=O)CCCN1C(=O)CCC1=O	14.4%
CCN(CC)c1ccc(C(=O)OCC(=O)N2CCN(c3ccccc3)CC2)cc1	0.55%
COc1ccc(N(CC(=O)Nc2ccc(OC)c(Cl)c2)S(=O)(=O)c2c(C)noc2C)cc1	6.18%
CCOC(=O)C1CCN(C(=O)COc2ccc(N(C)S(=O)(=O)c3cccs3)cc2)CC1	4.68%
CC1(C)Cc2c(C#N)c(NCCCO)nc(-c3ccccc3)c2CO1	-2.42%
CSc1nc(-c2ccco2)nn1S(=O)(=O)c1ccccc1	-1.38%

SMILES	inhibition
CCN(CC)Cc1cc2ccccc2c2c1COC2	0.09%
c1ccc(CCNc2ncnc3c2nnn3Cc2ccccc2)cc1	-4.3%
COc1cccc(OC)c1OCC(O)CN1CCN(c2ccccc2)CC1 (stereo unspecified)	2.34%
CC#CCCCC(=O)Nc1cc(OC)nc(OC)n1	3%
CN1C(=O)C(C(=O)NC(C)(C)C)C2c3ccccc3OC13CCCCC23 (stereo unspecified)	-15%
CC(C)N(Cc1nc(-c2ccccc2)no1)S(=O)(=O)c1ccccc1	1.55%
COc1cccc(NC(=O)c2ccc(CN3CCOCC3)cc2)c1	8.87%
Cc1nc2nc(-c3cccnc3)nn2c(C)c1Cl	14.4%
CCc1cc(C(=O)Nc2ccccc2)cs1	0.95%
CC(C)n1c(C(O)c2ccc3c(c2)OCO3)nc2ccccc21 (stereo unspecified)	5.85%
COc1cccc2cc(-c3cn4cccc(C)c4n3)c(=O)oc12	-3.29%
CCCn1c(CN2CCCCC2CC)nc2c1c(=O)n(C)c(=O)n2C (stereo unspecified)	-4.26%
CC(=O)NC(CCS(C)(=O)=O)C(=O)Nc1ccccc1Cl (stereo unspecified)	1.63%
CS(=O)(=O)N(CC(=O)Nc1ccc2c(c1)OCCO2)c1ccc2c(c1)OCO2	23.4%
COc1ccc(N2CCN(C(=O)C(Cc3ccccc3)n3cccc3)CC2)cc1 (stereo unspecified)	-12.6%
CCN(CC)C(c1ccc(F)cc1)c1nnnn1C1CCCCC1 (stereo unspecified)	3.34%
NC(=O)NC(=O)COC(=O)CCCc1c[nH]c2ccccc12	1.43%
Cc1noc(NS(=O)(=O)c2ccc(NC(=O)CSc3ncccn3)cc2)c1C	11.6%
COc1ccc(C(CNC(=O)c2cc(C)oc2C)N2CCOCC2)cc1 (stereo unspecified)	10.4%
